Assay outcomes from PubChem BioAssay.
This is a sample that favours compounds with a hit; in the whole collection about 4% have one here.
esBAF inh: blocks esBAF chromatin remodeling in mouse ES cells; Bmi1-luciferase knock-in reporter, 24 h; 100% = twice the neutral-well signal; reporter increase, % at 12.5 µM; 350,000 compounds, 2% hits; in the data active = activation above about 40%; inconclusive = no clear call, values can overlap the other calls;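 note: 0% = median of the plate's neutral control wells and 100% = double that signal; a rise in the Bmi1 reporter signal indicates esBAF inhibition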
MITF TRPM1 inh: inhibitors of MITF-driven TRPM1 promoter in melanoma cells | SK-MEL-5 TRPM1 promoter luciferase, 24 h | inhibition, % at 12.5 µM | 330,000 compounds, 0.83% hits | AID 488899;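 active = mean inhibition across replicates of 60% or more, whatever share of single replicates reaches that level; inconclusive = some that reach 60%, reason not given; inactive = mean inhibition across replicates below 60%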
MITF act: MITF TRPM1 promoter activation in melanoma cells | AID 588334 | SK-MEL-5 TRPM1-promoter luciferase, 24 h; % of positive control, neutral wells = 0 | 300,000 compounds, 0.75% hits | activation, % at 12.5 µM;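 active = mean activation of at least 80% with every replicate also reaching 80%; inconclusive = mean reaches 80% but some replicate falls short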;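 note: 0% = neutral control wells and 100% = parthenolide positive control wells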
EBV LMP1 NFkB: inhibitors of Epstein-Barr LMP1-induced NF-kappaB reporter. inhibition, % at 12.5 µM. 350,000 compounds, 0.69% hits. LMP1-induced NF-kappaB luciferase reporter cells, luminescence; in the data active = inhibition above about 41%; inconclusive = no clear call, values can overlap the other calls;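 note: 0% = neutral control wells and 100% = reference inhibitor control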
Wnt bcat act: activators of Wnt/beta-catenin signaling; Wnt/beta-catenin reporter cell assay, activator, plate reader; activation, % at 9.35 µM; 300,000 compounds, 1.2% hits; in the data active = activation above about 30%, passing the limit was not always enough; inconclusive = no clear call, values can overlap the other calls;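 note: 0% = neutral control wells and 100% = positive control wells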
C2C12 statin: suppressors of simvastatin-induced myotoxicity in C2C12 myotubes | 330,000 compounds, 0.78% hits | rescue of ATP level, % at 7.49 µM | ATP luminescence, 48 h; scaled: DMSO 0, geranylgeraniol control 100;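 active = mean ATP rescue above about 67%, or every replicate alone reaching that limit, limit read from the data, passing the limit was not always enough; inconclusive = no clear call, values can overlap the other calls; inactive = mean under the limit and some replicate under it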;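 note: myotubes were challenged with 10 µM simvastatin during compound exposure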
* marks the source's active call; other numbers are inactive results; ? = inconclusive; · = no result shown.

SMILES	esBAF inh	MITF TRPM1 inh	MITF act	EBV LMP1 NFkB	Wnt bcat act	C2C12 statin
CCC1(C)Cc2ccccc2C(=S)N1 (configuration not stated)	-7.0	10.3	-9.9	4.9	-3.3	87.9*
COCc1cc(=O)[nH]c(Nc2nc3ccccc3o2)n1	49.8*	-8.4	5.1	5.0	-6.2	19.3
COc1ncnc2c1cnn2-c1ccccc1	35.9	-45.7	·	-13.4	11.2	5.8
COc1cccc(C(=O)N/N=c2/oc3ccccc3cc2C(N)=O)c1	·	-15.8	11.8	3.2	0.9	·
O=C(NCc1ccc(F)cc1)c1cnc2n(c1=O)CCS2	-8.7	-4.1	4.8	-3.5	-2.1	-1.8
COc1cc(Cl)ccc1NC(=O)COc1ccccc1C(=O)N1CCN(c2ccc(O)cc2)CC1	3.8	37.1	-34.7	3.6	·	121.8*
C[C@H](CO)N1C[C@H](C)[C@@H](CN(C)C(=O)c2ccccc2F)Oc2ncc(C#Cc3cccc(F)c3)cc2C1=O	-8.1	·	·	·	·	12.2
CCc1ccc(OCC(=O)O/N=C(\N)c2ccccn2)cc1	·	·	·	·	48.4*	·
COc1ccc2c(c1OC)C(=O)N1C2SC(C)(C)[C@H]1C(=O)NCCCOC(C)C (some centres not stated)	-1.8	2.9	-0.9	-6.1	1.4	4.7
Cc1cc(C)c2c(n1)sc1c(=O)n(Cc3ccc(F)cc3)cnc12	2.4	-5.3	·	-3.0	0.7	7.4
CC1(C)CC(=O)C2=C(C1)Nc1ccccc1NC2c1cc(Cl)ccc1O (configuration not stated)	0.7	0.8	-0.4	84.9*	-0.9	11.7
COc1cccc(/C=C2\SC(=S)N(CCCC(=O)NC3=NCCS3)C2=O)c1	-26.6	12.1	-12.3	3.3	6.3	-1.2
C[C@H]1CN([C@@H](C)CO)C(=O)c2cc(NC(=O)CCCN(C)C)ccc2O[C@H]1CN(C)Cc1ccc(Cl)c(Cl)c1	-0.9	·	·	·	·	-25.6
C=COC(=O)NC1CCc2cc(OC)c(OC)c(OC)c2-c2ccc(SC)c(=O)cc21 (configuration not stated)	·	50.8	·	-3.8	-7.5	·
N/C(=N\OC(=O)COc1ccccc1)c1ccncc1	·	-37.1	40.2	-11.6	3.0	·
Fc1cnc(N2CCN(c3ccccc3)CC2)nc1N1CCN(c2ccccc2)CC1	·	-6.4	6.0	15.2	-1.5	·
O=C(Nc1nc2c(s1)CCCC2)c1ccc(N2C(=O)CCC2=O)cc1	43.6*	-32.2	36.6	-6.7	-1.5	-5.2
Cc1ccc(S(=O)(=O)N2CCC[C@H]2C(=O)Nc2ccccc2C)cc1	2.1	7.0	-7.6	70.2*	1.6	4.2
O=C(c1ccccn1)N1C[C@@H]2[C@H](c3ccccc31)[C@H](CO)N2C(=O)Nc1ccccc1F	3.6	·	·	·	·	6.4
Nc1ccc2nc(Cc3ccccc3)[nH]c2c1	?	-13.9	17.6	-5.1	-1.3	·
CCn1c(SCC(=O)NCc2ccc3c(c2)OCO3)nc2c(c1=O)SCC2	-4.1	10.5	-12.8	-5.0	30.7*	-6.1
O=C(O)c1cccc(-c2ccc(/C=N/NC(=O)c3cccnc3)o2)c1	·	-6.5	11.3	3.0	·	·
CCOC(=O)Cc1cnc(NC(=O)c2ccccc2)s1	51.1*	-40.7	47.5	-10.5	-1.2	-4.2
O=C(NC12CC3CC(CC(C3)C1)C2)c1ccccc1	-7.6	4.8	-4.4	-9.8	-12.2	-0.4
COC(=O)c1c(-c2ccncc2)csc1NC(=O)c1ccoc1C	36.5	-86.4	88.2*	-12.1	·	21.8
SMILES	esBAF inh	MITF TRPM1 inh	MITF act	EBV LMP1 NFkB	Wnt bcat act	C2C12 statin
O=[N+]([O-])c1ccc(F)cc1OCc1nc(-c2cccs2)no1	·	-90.4	?	-36.5	16.5	·
Cc1ccc(Sc2ncccc2N)cc1	·	·	·	·	7.2	·
CCN(CC)C(=O)c1sc(NC(=O)C(Sc2ccccc2)c2ccccc2)c(C(=O)OC(C)C)c1C (configuration not stated)	-52.3	4.4	-0.9	10.1	·	100.9*
CCc1ccc([C@@H]2CC(=O)[C@@H]3CN(S(=O)(=O)c4ccccc4C)[C@H](c4ccc(Cl)cc4)C[C@@H]3N2S(=O)(=O)c2ccc(C)cc2)cc1	-15.6	·	·	·	-2.5	-31.9
COC(=O)C(C(=O)OC)C(C[N+](=O)[O-])c1ccc(OC)cc1 (configuration not stated)	·	0.5	·	-17.5	·	·
COc1ccc(NC(=O)COC(=O)CN2C(=O)C3CC=CCC3C2=O)c([N+](=O)[O-])c1 (configuration not stated)	-3.3	10.7	-7.6	-6.4	40.2*	-2.0
COc1ccccc1CCCNC(=O)C1CCC(=O)N(Cc2ccccc2F)C1 (configuration not stated)	46.3*	-150.7	?	-27.0	11.8	0.3
C[C@@H]1CN([C@H](C)CO)C(=O)Cc2cc(NC(=O)Nc3cccc4ccccc34)ccc2O[C@@H]1CN(C)S(=O)(=O)c1cccs1	-2.2	·	·	·	·	75.2*
CC(=O)N(C)c1ccc(NCc2cc(=O)oc3cc(C)c(O)cc23)cc1	80.1*	19.4	-20.9	5.1	0.8	1.3
O=C(Nc1ccccc1F)c1cc2nc(C(F)F)cc(C(F)F)n2n1	58.4*	-56.8	54.7	-16.5	·	11.3
COc1ccc(C(=O)n2nc(C)cc2Nc2ccccc2)cc1	55.4*	-19.8	17.4	-29.4	·	2.2
Nc1nc(Nc2ccccc2)sc1C(=O)c1ccccc1	·	-65.4	·	-59.0	50.5*	·
COc1cccc(C(=O)Nc2ccc(NC(=O)C3CC3)cn2)c1	·	-99.5	101.5*	-7.4	23.8	·
C[C@H]1CCCCO[C@H](CN(C)C(=O)c2ccccc2)[C@@H](C)CN([C@@H](C)CO)C(=O)c2cc(NS(=O)(=O)c3cn(C)cn3)ccc2O1	-5.8	·	·	·	·	·
CCN(CC)C(=O)CN(c1cc(Cl)ccc1OC)S(C)(=O)=O	-2.3	4.5	-2.6	-14.1	·	57.4
NCCCC[C@H]1CN=C(N)N1CCC12CC3CC(CC(C3)C1)C2	12.4	11.7	-16.6	6.6	2.7	6.7
Cc1ccnc(NC(=O)c2ccc(S(=O)(=O)N3CCC(C)CC3)cc2)c1	·	-90.7	97.4*	-20.0	36.3*	·
O=C(Nc1nc(-c2ccc([N+](=O)[O-])cc2)cs1)C1=COCCO1	20.7	·	·	-1.5	11.6	-4.2
COc1ccc(Nc2nc3ccc(OC)cc3s2)cc1	·	-85.3	90.6*	-21.5	28.3	·
COc1ccc(NC(=O)N(C)C[C@@H]2Oc3c(NC(=O)NC4CCCCC4)cccc3C(=O)N([C@@H](C)CO)C[C@H]2C)cc1	7.3	·	·	·	·	-9.8
COc1cccc(C(=O)Nc2ccc3c(cc2=O)[C@@H](NC(C)=O)CCc2cc(OC)c(OC)c(OC)c2-3)c1	-12.3	62.1*	-61.5	36.4	·	-43.6
Cc1cccc(NS(=O)(=O)c2cccc(C(=O)Nc3cccc(C(=O)O)c3)c2)c1	-6.9	2.3	·	3.7	2.7	-3.0
Cc1nc(-c2cccc(S(=O)(=O)N3CC(C)OC(C)C3)c2)cs1 (configuration not stated)	-1.0	7.6	-9.6	4.1	-0.6	115.1*
C1=CCN(Cc2ccccc2)C1	2.7	-12.6	12.7	1.4	1.8	11.9
CCOC(=O)C(C(=O)OCC)C1N=C(N)N=C2Oc3ccccc3N21 (configuration not stated)	89.4*	-33.4	33.0	-18.3	·	3.0
COc1ccc(C(=O)NNC(=O)c2cccc3ccccc23)cc1	53.6*	-33.8	39.5	-10.2	5.5	-0.2
